{"source": "PubChem BioAssay AID1508600", "about": "(Functional Genomics Laboratory (NCATS/FGL), 2020)", "note": "About 3,700 (7%) of roughly 53,000 sequences were called active. The sample as a whole holds a higher share of actives than the screen did. A number with no mark means an inactive call.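 How the source made its calls: active means gene knockdowns whose robust z-score for IL-1 alpha signal is at least 2 or at most -2, so actives lie on both sides; inactive means the rest.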", "data": [{"assay": "Components of the Cytosolic LPS Sensing Pathway: Gene Identification via Genome-wide siRNA Screen;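 further: robust z of the log signal after scaling to non-targeting control siRNA wells of the plate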", "settings": "RAW264.7 macrophages, IL-1a HTRF, actives lie on both sides, screened at 100 nM (by protocol), cells primed 5 h with Pam3CSK4 first", "method_in_brief": "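RAW264.7 mouse macrophages reverse-transfected with single siRNAs (100 nM final) for 48h, primed with Pam3CSK4 for 5 hours, then transfected with LipidA for 24 hour. Supernatant IL-1a read by HTRF; values normalized to negative-control median, log-transformed robust z-scores.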", "values": [{"sequence": "GGGAACCAGCCAGUUCAAGTT against Ap1g2", "z-score": 1.39}, {"sequence": "GCGACUCCUAUAAUUUCUATT against Rpa3", "z-score": "-2.17 (active)"}, {"sequence": "GCACAACAUCCCAGAUAAATT against Ankrd55", "z-score": 0.338}, {"sequence": "GCUGUACGAGCAUACUGUGTT against Tnxb", "z-score": -1.46}, {"sequence": "GGUUUCUUCUUCUGUUCAUTT against Ostc", "z-score": 1.13}, {"sequence": "GGAUCCCAGAUUGAAAACUTT against Rnf5", "z-score": -0.92}, {"sequence": "GCAAAUAAGAUUGCGUCUGTT against Cpa2", "z-score": "2.89 (active)"}, {"sequence": "GGACGAGAACAUCUUAAUCTT against Pim1", "z-score": 1.58}, {"sequence": "CGGCAAGCCCAAAAAGGUCTT against Dlx3", "z-score": "-2.34 (active)"}, {"sequence": "GCUCAUGAUCAUAUCAUGATT against 1810055G02Rik", "z-score": 0.647}, {"sequence": "CCUACAAGCAGAGUACAAUTT against Myo10", "z-score": 1.06}, {"sequence": "GUAAGGUAUUCAGUGACCUTT against Olfml2a", "z-score": "-2.23 (active)"}, {"sequence": "GGACUUUGAAAAAGAUGCATT against Fkbp7", "z-score": 1.21}, {"sequence": "GCACACCCAAUGCUCUAAGTT against Nprl3", "z-score": 1.25}, {"sequence": "GGUAAGCUAGGUUGCCCACTT against Gabarapl1", "z-score": 1.91}, {"sequence": "GUGAAGAGGAGCAGGACUUTT against Klrc3", "z-score": 0.261}, {"sequence": "GGUGCUUUGUUAUCCAUAATT against Tnfrsf26", "z-score": "-2.72 (active)"}, {"sequence": "GGAAAGAUGAGACCACCCGTT against Stau1", "z-score": -0.582}, {"sequence": "GGUAUAUGGAACCAUGGGATT against Psmb9", "z-score": -0.565}, {"sequence": "GGACAUCUGUGUUAAAUUUTT against Npy1r", "z-score": -0.47}, {"sequence": "CCGUAUUAGAAAGUAGAUATT against Arpp19", "z-score": "2.01 (active)"}, {"sequence": "GGUUUCAAACUCUUGUAAUTT against Pgrmc1", "z-score": -0.139}, {"sequence": "GGAUCUACAUUGCUAAAGUTT against Dbil5", "z-score": 0.0731}, {"sequence": "GGCAAAAGAAUCGUUCUCATT against Ppat", "z-score": -0.848}, {"sequence": "GGCAUCACAGAAGGUUUAUTT against Rock2", "z-score": "4.17 (active)"}, {"sequence": "CCGGCUUAUGCUCAACUUCTT against Bpifb1", "z-score": 0.29}, {"sequence": "CGAAAAAAAUCCAAGUCAATT against Akap12", "z-score": -0.28}, {"sequence": "GGAGAAUGGAAAGUAUGGGTT against D1Pas1", "z-score": -1.99}, {"sequence": "GGCACAUGGAGUGGACAAGTT against Blvrb", "z-score": "3.2 (active)"}, {"sequence": "CCCAACAUUAUCUUGGACCTT against Mrgpra8", "z-score": -0.26}, {"sequence": "GGAAACCUGAUACUAACAATT against Afmid", "z-score": -1.88}, {"sequence": "GGGACUUCAGACAGUUAUCTT against Ess2", "z-score": 1.69}, {"sequence": "GGAAGACGGCAACUAUCCATT against Cyp2c50", "z-score": 1.23}, {"sequence": "CGUCCUGUCGCUGAUUAAATT against Tcl1", "z-score": 0.323}, {"sequence": "GGGCACCUAUUCAGAUACCTT against Map2", "z-score": 0.685}, {"sequence": "GGUAAUAUUUCGUGCUUUATT against Lamb1", "z-score": "2.1 (active)"}, {"sequence": "CCGGAGUAACUCUCUAACATT against Apbb3", "z-score": -0.291}, {"sequence": "GGACUAAACAGAUUCACUATT against Rnase9", "z-score": "-2.42 (active)"}, {"sequence": "GGCAUGCUGGAAUCAAACATT against Dppa2", "z-score": 0.699}, {"sequence": "GGACAUUCUCUACCGAAUATT against Acsm1", "z-score": "2.04 (active)"}, {"sequence": "GACAAGCUGUGGAGAAGUGTT against Lce1b", "z-score": 0.298}, {"sequence": "GGUAUUGUGAAACGUACACTT against Ky", "z-score": 0.914}, {"sequence": "GGACAAAAACAAAUGUGAGTT against 4933417A18Rik", "z-score": "-2.43 (active)"}, {"sequence": "GGUAGCUGAAGAAGACUUCTT against Reg2", "z-score": -0.591}, {"sequence": "GGGCAAUCUGCUAUUCUCUTT against Pheta2", "z-score": 0.18}, {"sequence": "GGCAAAGAAGGAGAAAGUATT against Cd209c", "z-score": "-2.06 (active)"}, {"sequence": "GGCUAUUUCUUUUUAUGCUTT against Ak4", "z-score": 0.911}, {"sequence": "GGUUUGUUUUUGUUCGUUUTT against Cytip", "z-score": -0.067}, {"sequence": "GGAUAUCUCGGGUUGAAUUTT against Aurka", "z-score": -1.38}, {"sequence": "GGUCCUGGACUUCAUGCUATT against Galnt6", "z-score": "2.75 (active)"}, {"sequence": "GGAUCUGAAAAAAUUAAGCTT against Stat2", "z-score": 0.65}, {"sequence": "GGAUUCAGAAGCAGCAACATT against Nr1h2", "z-score": "-2.29 (active)"}, {"sequence": "GGAAAUGCAGUUGUGAAUGTT against Rab4a", "z-score": "-2.03 (active)"}, {"sequence": "GGCUCUUCCAACAGUUCUUTT against Grk1", "z-score": "2.07 (active)"}, {"sequence": "GGUCUUCUUUGAUGUGAGGTT against Ppic", "z-score": -0.832}, {"sequence": "CGUGCUAGUGACCAUUUACTT against Limch1", "z-score": 0.625}, {"sequence": "GGCAGGCAGAAAGCUUUGUTT against Olfr1054", "z-score": 1.8}, {"sequence": "CCAAUUCCUGGGUGCACACTT against Olfr309", "z-score": -0.691}, {"sequence": "CCUGUGUUUCAGUUUGGUATT against Clptm1l", "z-score": 0.549}, {"sequence": "GGCUAAAAAGAGUAGACUATT against Irs1", "z-score": 1.14}, {"sequence": "GGCAGCCCUUUUGCUAAGATT against Neurod1", "z-score": -0.0737}, {"sequence": "GCUCAAGUUAAUCUGUUGUTT against Ywhae", "z-score": 0.962}, {"sequence": "GGCUAUCAUGAACUUGGAUTT against Gpd2", "z-score": -0.57}, {"sequence": "GGUGAGCAUGGACUAUGAUTT against Syt12", "z-score": -1.09}, {"sequence": "GGUAGCAUUAUUUGUCCUATT against Pcdh15", "z-score": 0.675}, {"sequence": "GGGAAAAGUGGUAAAUUAUTT against Shprh", "z-score": 0.194}, {"sequence": "GCUUCUAAAUUUGGUUCUGTT against 9830163H01Rik", "z-score": -0.389}, {"sequence": "CCGAUUGAAUUACUCAGCATT against Bcas2", "z-score": 0.226}, {"sequence": "CCUUGUCCCUUUACCUCAATT against Plk5", "z-score": -1.39}, {"sequence": "GGAUCAAGACAAAAAACUUTT against Arhgap17", "z-score": -0.17}, {"sequence": "GGGAAGUUGUCUGACUAUUTT against Cyc1", "z-score": 0.225}, {"sequence": "GGUGGAAUAUAUUGAGUAUTT against Fam199x", "z-score": 0.251}, {"sequence": "GGGAAUUCUCCUGUUUGCUTT against Plp2", "z-score": "-2.22 (active)"}, {"sequence": "GGUGAUAAUUAAUGUCUUGTT against Naip1", "z-score": "2.08 (active)"}, {"sequence": "GGACUCUGAAGAGGAAAAGTT against Pds5b", "z-score": -0.266}, {"sequence": "GCACUUAUGAUGUCCUAUUTT against Sema4b", "z-score": 0.606}, {"sequence": "GCAUGCACUUAAGAUUCUATT against Lypd6b", "z-score": 0.595}, {"sequence": "CAACUCUCUUGCUCAGACATT against Olfr814", "z-score": -0.268}, {"sequence": "AGCUGACUGUAAAAAAACCTT against Fuom", "z-score": 0.19}, {"sequence": "GGGCCAAAUAGCUAUGCAGTT against Aldoc", "z-score": -0.309}, {"sequence": "GGUCCCUAGCACUAUUUUUTT against Hes6", "z-score": 1.04}, {"sequence": "CCUGUAACCUUGCUUAAUGTT against Hoxc6", "z-score": 0.0208}, {"sequence": "GCUCUUGCUACUUUUUUCUTT against Olfr823", "z-score": -0.108}, {"sequence": "GGCACAAUUUCUUUGAAUCTT against Ophn1", "z-score": 0.885}, {"sequence": "GGAGUUGGAUAUUCUAAAATT against B3gntl1", "z-score": -0.64}, {"sequence": "GGCAAUCAUGUGGACUUCATT against C230071H18Rik", "z-score": 0.714}, {"sequence": "GGAAGCCAAAGAGAAACAATT against Ighmbp2", "z-score": -0.0223}, {"sequence": "GGACAUAUAGCUGAUUUCUTT against Ctdsp2", "z-score": 1.97}, {"sequence": "CGCGGAGGUCUCUCUUAUUTT against Prss39", "z-score": "2.22 (active)"}, {"sequence": "GGCUAUACCUUUGACUAUGTT against Csnk1g1", "z-score": 0.0256}, {"sequence": "GGCUGAAGAGAUUGUCAAUTT against Aars", "z-score": -0.392}, {"sequence": "CCAUUCUCAGGCAAAUACUTT against Pid1", "z-score": "2.11 (active)"}, {"sequence": "GCACGUACUGUUCUAGAAGTT against Kcng4", "z-score": 1.48}, {"sequence": "GGCCUAAUGAAUUUGGUCATT against Ubxn7", "z-score": 0.93}, {"sequence": "CCCACCUUCCAAAAGGAUCTT against 5031434C07Rik", "z-score": -0.882}, {"sequence": "GGCUAGAAAGGGUCUCAAATT against Cyp3a25", "z-score": -1.48}, {"sequence": "GCCUUGUGACAGCAUUAGUTT against Slc6a13", "z-score": -0.0361}, {"sequence": "CCAAAAGAGUUUUACAGGGTT against Lhx9", "z-score": -0.119}, {"sequence": "GGGACAGAAAGGAAAGACUTT against Ndufb4", "z-score": 0.0331}, {"sequence": "GGAAUCGGUGUAUUCGUUUTT against Sectm1b", "z-score": 0.593}, {"sequence": "GGAGGAACAUAUCAAGGAATT against Tmem143", "z-score": "2.27 (active)"}, {"sequence": "GGAGUUUCUGGAAUGCAGGTT against Sec22c", "z-score": 0.741}, {"sequence": "GGAGCAAAGCUAAAUGUUGTT against Far1", "z-score": -0.476}, {"sequence": "CCUGCUCCUUACAUCUCGCTT against Foxred2", "z-score": 1.51}, {"sequence": "AACUGUACAUUGAAGCAGATT against Cstf3", "z-score": 0.391}, {"sequence": "GGAAAUCGAGCAAAAGACATT against Cep104", "z-score": 1.5}, {"sequence": "GCCAAUGGUCACGAACCUATT against Senp5", "z-score": -0.217}, {"sequence": "CCUGACAGUACCAAAAAAUTT against Pax4", "z-score": -0.599}]}]}
